The target in test [1] is Peroxisome proliferator-activated receptor alpha (Homo sapiens) (UniProt Q07869). Put plainly: qHTS assay for small molecule agonists of the peroxisome proliferator-activated receptor alpha (PPARalpha) signaling pathway (AID 651778). Also: % of control where 0% means no effect. The settings on record: PathHunter PPARalpha complementation, chemiluminescence, 6 h; stronger effect = higher value. In outline:
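Chemiluminescence from complemented enzyme reported PPARalpha activation in cells after 6 hr of compound treatment at 37 C. The detection reagent was incubated for 60 min at room temperature, and compounds were scored as agonists.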
In general terms: In qHTS, concentration-response curves come from the screen itself.

Test [2] in a line: qHTS for compounds that reverse cellular toxicity of Amyloid beta (A-beta) peptide in yeast: LOPAC Validation Assay (AID 720559).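 Also: plate controls were DMSO for no effect and equimolar ferric chloride plus clioquinol rescue for full effect.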 As to conditions: yeast expressing A-beta; series mostly up to 46.1 µM. In outline: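 Rescue of A-beta toxicity was scored as yeast growth by 600 nm absorbance after 48 hr at 30 C with compound. Normalization used DMSO (negative) and equimolar ferric chloride plus clioquinol (positive).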

Test [3] addresses Arylsulfatase A (Homo sapiens) (UniProt P15289). Put plainly: qHTS screen for enhancers of Arylsulfatase A (ASA1): LOPAC Validation Assay (AID 720538). The settings on record: ASA enzyme activity, LOPAC qHTS enhancer assay; series mostly up to 57.5 µM. In outline: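 Enhancer assay in patient-derived MLD fibroblasts carrying ASA-I179S: 48 h compound exposure at 37 C, then 14 h room-temperature pNCS turnover (0.5 mM final) in lysis buffer. Read by fluorescence at 525/598 nm after NaOH stop.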

A short description of test [4]: qHTS assay for environmental chemicals that activate the Aryl hydrocarbon Receptor (AhR) signaling pathway (AID 651777). Also: % of control where 0% means no effect; nearly all actives have a fitted effect of over 15% in size. As to conditions: 1A2-DRE human hepatoma cells, luciferase, 24 h; stronger effect = higher value. In outline:
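Quantitative HTS in stably transfected human liver-derived cells whose luciferase gene sits downstream of the CYP1A2 promoter and dioxin response element. After 24 hr exposure at 37 C, One-Glo luminescence was measured.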

Several values for one entry are separate records, joined by “and”; a condition that tells them apart may be missing. Identical values can stand only once. A number with no mark means an inactive call. Results filed as inconclusive are left out. Activity calls are given as the source filed them. Calls follow the shape of the dose curve; as a rule, active = well fitted curve in the direction sought with a large enough effect; inconclusive = small, poorly fitted or top-dose-only effect, or another doubt; inactive = no such curve, though single readings can be large; an effect the other way counts as inactive or inconclusive.

Chain of Peroxisome proliferator-activated receptor alpha (Homo sapiens) (Q07869 whole entry, looked up): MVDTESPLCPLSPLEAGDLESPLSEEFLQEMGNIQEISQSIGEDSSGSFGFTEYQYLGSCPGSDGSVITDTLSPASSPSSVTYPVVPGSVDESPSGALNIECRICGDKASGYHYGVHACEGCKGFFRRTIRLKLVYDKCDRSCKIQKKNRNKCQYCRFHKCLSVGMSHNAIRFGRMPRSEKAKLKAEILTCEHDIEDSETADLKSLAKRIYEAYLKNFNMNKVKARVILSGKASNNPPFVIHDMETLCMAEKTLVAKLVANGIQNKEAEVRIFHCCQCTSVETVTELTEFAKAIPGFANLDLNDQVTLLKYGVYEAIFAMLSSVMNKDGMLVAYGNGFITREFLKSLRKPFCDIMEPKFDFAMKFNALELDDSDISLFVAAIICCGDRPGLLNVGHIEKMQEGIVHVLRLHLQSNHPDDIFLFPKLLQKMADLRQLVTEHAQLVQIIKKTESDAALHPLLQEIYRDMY
Chain of Arylsulfatase A (Homo sapiens) (P15289 whole entry, looked up): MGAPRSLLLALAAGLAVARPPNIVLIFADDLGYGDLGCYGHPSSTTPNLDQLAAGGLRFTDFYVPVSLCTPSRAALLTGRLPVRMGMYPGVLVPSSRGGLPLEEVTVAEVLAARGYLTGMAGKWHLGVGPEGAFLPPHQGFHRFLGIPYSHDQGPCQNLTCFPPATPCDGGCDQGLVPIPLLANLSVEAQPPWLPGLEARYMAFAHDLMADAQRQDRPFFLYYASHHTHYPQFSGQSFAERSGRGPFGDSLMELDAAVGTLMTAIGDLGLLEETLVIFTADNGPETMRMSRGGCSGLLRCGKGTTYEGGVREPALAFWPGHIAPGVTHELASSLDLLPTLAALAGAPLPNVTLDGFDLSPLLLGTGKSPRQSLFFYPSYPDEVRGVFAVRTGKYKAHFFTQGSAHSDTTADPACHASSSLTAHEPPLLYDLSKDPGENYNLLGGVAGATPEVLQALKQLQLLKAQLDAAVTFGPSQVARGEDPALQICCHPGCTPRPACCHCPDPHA

On to `Nc1ccc([As](=O)(O)O)cc1`, for which the max response in test [1] is -1.85%.
In the case of `CC(C)(C)NCC(O)c1ccccc1Cl` (configuration not stated), in test [2], the outcome was inactive.
In the case of `CN=C(NC#N)NCCSCc1nc[nH]c1C`, the outcome in test [3] was “inactive; inhibitor; fitted 6.3096 uM”.
Consider `O=C1c2ccccc2C(=O)C1C(=O)C(c1ccccc1)c1ccccc1`, for which the activation in test [4] is 5.81%. In addition, the max response in test [1] was -1.83%.
On the same counts, the results for `Nc1nc(N)nc(NC2CC2)n1` are 0.42% and -0.264%.
In the case of `O=c1[nH]oc2c1CCNC2`, the result in test [3] and in test [2] was inactive.
With `CCC1(c2ccc(N)cc2)CCC(=O)NC1=O` (configuration not stated), the outcome in test [3] and in test [2] was inactive.
`Cn1c(=O)c2[nH]cnc2n(C)c1=O`: in test [3], the outcome was inactive.
Turning to `NCCCNCCSP(=O)(O)O`, the outcome in test [3] was inactive.
With `CCCCC/C=C\C/C=C\C/C=C\C/C=C\CCCC(=O)NCC(=O)O`, the outcome in test [3] and in test [2] was inactive.
As for `O=C(O)CCCc1ccc(N(CCCl)CCCl)cc1`, the activation in test [4] was -0.459% and 0.835%. In test [1], the max response was 0.105% and -1.89%. Further, the outcome in test [3] and in test [2] was inactive.
For `[N-]=[N+]=CC(=O)OC[C@H](N)C(=O)O`, in test [1], the max response is 0.305%.
For the compound `O=C(CCCN1CCC2(CC1)C(=O)NCN2c1ccccc1)c1ccc(F)cc1`, the call in test [2] was inactive.
Still for that read-out and setting: to `CN1C(=O)CCS(=O)(=O)C1c1ccc(Cl)cc1` (configuration not stated) belongs “inactive”.
In the case of `CCOP(=S)(OCC)Oc1ccc2c(C)c(Cl)c(=O)oc2c1`, the max response in test [1] is -4.26%.
Take `Cc1ncsc1CCCl`: the call in test [2] was inactive.
On the same count and under the same terms, the value for `CC(=O)N1CCN(c2ccc(OC[C@H]3CO[C@](Cn4ccnc4)(c4ccc(Cl)cc4Cl)O3)cc2)CC1` was “inactive”.
For `CC(NC(C)(C)C)C(=O)c1cccc(Cl)c1` (configuration not stated), the result in test [3] and in test [2] was inactive.
